Several values for one entry are separate records, joined by “and”; a condition that tells them apart may be missing. Identical values can stand only once. Records with an inconclusive call do not appear. Where a structure was tested more than once in an assay, its records may differ in their call. Activity calls are given as the source filed them. Calls follow the shape of the dose curve; as a rule, active = well fitted cell-killing curve with a large enough effect in the repeat runs; inconclusive = weak or mixed curves; inactive = no such curve, though single readings can be large or run the other way.
Assay: qHTS assay for identifying genotoxic compounds that show differential cytotoxicity against isogenic chicken DT40 cell lines with known DNA damage response pathways - Rad54/Ku70 mutant cell line (AID 743015); also: nearly all actives have a fitted effect of over 60% in size
Conditions: DT40 Rad54/Ku70 mutant viability, CellTiter-Glo, 40 h; series mostly up to 66.8 µM
Excerpt: National Center for Advancing Translational Sciences [NCATS]
NIH Chemical Genomics Center [NCGC]
U.S. Environmental Protection Agency [EPA]
National Institutes of Environmental Health Sciences [NIEHS]
National Toxicology Program [NTP]
U.S. Food and Drug Administration [FDA]
DNA repair pathways play a critical role in cellular homeostasis by repairing DNA damage induced by endogenous processes and xenobiotics. Isogenic chicken DT40 cell lines deficient in different DNA repair pathways can be used to identify genotoxic compounds and aid in characterizing the nature of the DNA damage induced. Two DNA repair-deficient cell lines with disrupted genes, Rad54/Ku70 or Rev3, were used to screen the Tox21 10K compound library. Possible genotoxicity was based on the presence of a significant increase in cytotoxicity in one or more of the DNA repair-deficient cell lines compared to that observed in the parental DNA repair-proficient cell line. CellTiter Glo viability assay (Promega, Madison, WI) was used to measure cell viability in these cells after compound treatment. This assay includes the data from the Rad54/Ku70 mutant cell line.
Tox21 Assay Protocol Summary:
300 DT40 mutant cells in 5 uL/well were dispensed into white, solid-bottom 1536-well plates using a Multidrop Combi (ThermoFisher Scientific, Waltham, MA) dispenser. After the assay plates were incubated at 37 C/5% CO2 for approximately 0.5 hour, 23 nL of compounds dissolved in DMSO, positive controls or DMSO only was transferred into the assay plate by a pintool work station (Kalypsys, San Diego, CA). The assay plates were incubated at 37 C/5% CO2 for 40 hours. After 5 uL per well of CellTiter-Glo reagent was added into each well of the assay plates, the plates were incubated for 30 min at room temperature and the luminescence intensity of the plates was measured using a ViewLux (PerkinElmer, Shelton, CT) plate reader.
Potency is read from the fitted curve at half-maximal effect.

Compound	Potency
CC(=O)O[C@H]1CC[C@@]2(C)C(=CC[C@@H]3[C@@H]2CC[C@]2(C)C(=O)CC[C@@H]32)C1	inactive
Clc1ccc(C(c2ccc(Cl)cc2)C(Cl)(Cl)Cl)cc1	23.7 µM (active) and 19.3 µM (active)
CCCSP(=O)(OCC)SCCC	39.9 µM (active)
CCC[CH2][Sn]([CH2]CCC)([CH2]CCC)[O]C(=O)c1ccccc1	0.193 µM (active)
C[C@@H]1CC[C@@]2(OC1)O[C@H]1[C@@H](O)[C@H]3[C@@H]4CC[C@H]5C[C@@H](O[C@@H]6O[C@H](CO)[C@H](O[C@@H]7O[C@H](CO)[C@@H](O)[C@H](O[C@@H]8OC[C@@H](O)[C@H](O)[C@H]8O)[C@H]7O[C@@H]7O[C@H](CO)[C@@H](O)[C@H](O[C@@H]8O[C@H](CO)[C@@H](O)[C@H](O)[C@H]8O)[C@H]7O)[C@H](O)[C@H]6O)[C@H](O)C[C@]5(C)[C@H]4CC[C@]3(C)[C@H]1[C@@H]2C	2.05 µM (active)
[CH3][Hg][Cl]	48.4 µM (active)
COc1cc(N)c(Cl)cc1C(=O)NC1CN2CCC1CC2 (stereo not given)	inactive
C1CCC2CCCCC2C1 (stereo not given)	inactive
Clc1ccc(C(c2ccccc2Cl)C(Cl)(Cl)Cl)cc1 (stereo not given)	28.4 µM (active)
CC1CCC(C(C)C)C(OC(=O)c2ccccc2N)C1 (stereo not given)	26.6 µM (active)
CC(C)N1C(=O)N(c2ccccc2)CSC1=NC(C)(C)C	24.3 µM (active)
[Hg+2].[I-].[I-]	0.77 µM (active)
COc1ccc(/C(=C/C(=O)N2CCOCC2)c2ccc(Cl)cc2)cc1OC	30.6 µM (active)
CCCCCCCCCC[N+](C)(C)CCCCCCCCCC	1.06 µM (active) and 344 nM (active)
C[C@H]1CC[C@@H]2[C@@H](C)[C@H]3[C@H](C[C@H]4[C@@H]5CC=C6CC(O[C@@H]7O[C@H](CO)[C@H](O)[C@H](O[C@@H]8O[C@H](CO)[C@@H](O)[C@H](O)[C@H]8O)[C@H]7O[C@H]7O[C@@H](C)[C@H](O)[C@@H](O)[C@H]7O)CC[C@]6(C)[C@H]5CC[C@]34C)N2C1 (stereo not given in full)	26.6 µM (active) and inactive
N#CNC#N	61.8 µM (active)
c1ccc(Nc2ccc3ccccc3c2)cc1	60.8 µM (active)
CC[C@H](C)[C@H]1O[C@]2(C=C[C@@H]1C)C[C@@H]1C[C@@H](C/C=C(\C)[C@@H](O[C@H]3C[C@H](OC)[C@@H](O[C@H]4C[C@H](OC)[C@@H](O)[C@H](C)O4)[C@H](C)O3)[C@@H](C)/C=C/C=C3\CO[C@@H]4[C@H](O)C(C)=C[C@@H](C(=O)O1)[C@]34O)O2	26.6 µM (active) and 6.42 µM (active)
O=C(O)c1cc[c]([Hg][Cl])cc1	1.54 µM (active)
CN(C)S(=O)(=O)N(SC(F)(Cl)Cl)c1ccccc1	0.109 µM (active)

Compound	Potency
CN(C)CCc1c[nH]c2ccc(O)cc12	inactive
CCCOCC(=Nc1ccc(Cl)cc1C(F)(F)F)n1ccnc1	4.32 µM (active)
CC(C)(C)C(O)/C(=C\c1ccc(Cl)cc1Cl)n1cncn1 (stereo not given)	18.6 µM (active)
O=C/C(Cl)=C(/Cl)C(=O)O	21.7 µM (active)
Oc1ccc2ccc3cccc4ccc1c2c34	30.6 µM (active)
O=[N+]([O-])c1cc([N+](=O)[O-])c2ccccc2c1	7.52 µM (active)
ClC1=C(Cl)[C@]2(Cl)[C@H]3[C@H]([C@H]4C=C[C@H]3C4)[C@@]1(Cl)C2(Cl)Cl	61.1 µM (active)
O=C(CCl)Nc1ccccc1	5.45 µM (active)
CC(C)[C@H](C(=O)O[C@H](C#N)c1cccc(Oc2ccccc2)c1)c1ccc(Cl)cc1	30.6 µM (active)
COC12CC[C@@]3(C[C@@H]1C(C)(O)C(C)(C)C)[C@H]1Cc4ccc(O)c5c4[C@@]3(CCN1CC1CC1)[C@H]2O5 (stereo not given in full)	48.2 µM (active)
CC1(C)[C@H](C(=O)O[C@H](C#N)c2cccc(Oc3ccccc3)c2)[C@@H]1/C=C(\Cl)C(F)(F)F	40.1 µM (active)
Clc1ccc(-c2ccc(Cl)c(Cl)c2Cl)c(Cl)c1Cl	inactive
Clc1ccc(C(Cl)(Cl)Cl)c(Cl)c1	inactive
Oc1c(Br)c(Br)c(Br)c(Br)c1Br	inactive
OC(c1ccc(Cl)cc1)(c1ccc(Cl)cc1)C(Cl)(Cl)Cl	48.6 µM (active)
CC(C)(C)OO	inactive
CCCN(CCC)c1c([N+](=O)[O-])cc(S(N)(=O)=O)cc1[N+](=O)[O-]	22.1 µM (active)
S=C(SSC(=S)N1CCCCC1)N1CCCCC1	0.596 µM (active)
Oc1cc(Cl)c(Cl)c(Cl)c1	inactive
CCCN(CC)CC1COC2(CCC(C(C)(C)C)CC2)O1 (stereo not given)	1.22 µM (active)
